Common to all, as to assay: PBM binding z-score (relative to random genomic background probes); higher = stronger binding; sequences stand for … in GC…GCGATTGACAGCGTAGAATGAAGG
Experiment [1] deals with RARb homodimer (NR concentration 270 nM). In outline:
(§1)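 Binding z-scores take random background probes as their reference. They come from custom Agilent 4×180K protein-binding microarrays incubated 1 h with ligand-free nuclear receptor dimers, with antibodies against each partner (one per run) detecting binding. Scanned fluorescence was regression-normalized.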

Experiment [2] deals with RARg:RXRa (NR concentration 270 nM, RXRa partner concentration 90 nM). In outline: as §1
Experiment [3] concerns RARg homodimer (NR concentration 270 nM). In outline:
as §1

In experiment [4] the test system is RXRa DBDmut IVT, anti-RXR (DBD mutation: RXRa K156A/R161A, NR concentration 90 nM). In outline: as §1
Experiment [5] relates to RXRa homodimer (NR concentration 180 nM). The procedure, abridged:
as §1

Experiment [6] concerns THRa:RXRa (NR concentration 90 nM, RXRa partner concentration 90 nM). The procedure, abridged: as §1
Experiment [7] relates to THRa homodimer (NR concentration 90 nM). The procedure, abridged:
as §1

Experiment [8] has as its system VDR homodimer (NR concentration 270 nM). In outline:
as §1

CGAACTAGGTCAAGGACATTGAATCTCCGCACGC: the PBM binding z-score in experiment [1] was determined as 3.12; in experiment [2] it was 3.91; in experiment [3] it was 4.46; in experiment [4], 1.62; in experiment [5], 2.91; in experiment [6], 3.16. Also, the values for the PBM binding z-score in experiment [7] and in experiment [8] were 2.43 and 1.13, respectively.

In the case of GAAACGAGGGCATTCGAGTTGATAGCATGGCGAT, the PBM binding z-score in experiment [1] came out at 0.628; in experiment [2] it was 1.26; in experiment [3], 1.38; in experiment [4], 3.03; in experiment [5] it was 1.09; in experiment [6], 3.47. Further, the PBM binding z-score in experiment [7] was -0.43; in experiment [8], 3.34.

As to TCATATAGGTAAAGGTGAAAGTTGAACGATATGA, the PBM binding z-score in experiment [1] was 2.08; in experiment [2], 2.34; in experiment [3], 1.51; in experiment [4] it was 0.648; in experiment [5], 3.71; in experiment [6], 1.79. In addition, the PBM binding z-score in experiment [7] was -0.127; in experiment [8], 0.139.

On to AGAACGAGGGCAATGAGTTGCTAGCACGGGTGGC, for which the PBM binding z-score in experiment [1] stood at 0.949; in experiment [2] it was 0.847; in experiment [3], 1.24; in experiment [4], 1.67; in experiment [5] it was 0.545; in experiment [6], 0.677. The PBM binding z-score in experiment [7] is -0.316; in experiment [8] it was 1.49.

In the case of CAGCCTTGGTCAGGGCCAGTATAGGAGGAACGTT, the PBM binding z-score was 0.149 in experiment [1]; -0.144 in experiment [2]; 0.23 in experiment [3]; -1.06 in experiment [4]; -0.491 in experiment [5]; -0.654 in experiment [6]. In addition, the PBM binding z-score in experiment [7] was -0.63; in experiment [8] it was -0.985.

Turning to ATCTCCAGGTAACAAGTTCAGTGAAAGAGAGGAC, the PBM binding z-score in experiment [1] is 2.16; in experiment [2], 1.92; in experiment [3] it was 1.39; in experiment [4], 0.944; in experiment [5], 1.12; in experiment [6], 1.96. Also, the PBM binding z-score in experiment [7] came to 1.49; in experiment [8], 3.33.

For TCATATAGGTAATACAGGTGAATGTCGGCATCTA, the PBM binding z-score in experiment [1] turned out to be 0.689; in experiment [2] it was 0.761; in experiment [3] it was 0.652; in experiment [4], 1.69; in experiment [5], 1.24; in experiment [6], 0.991. Also, the PBM binding z-score in experiment [7] was 0.573; in experiment [8], -0.00173.

The values above are taken from the supplement of paper PMC6555819.
